Potency and affinity values are given separately. Active and inactive are the calls of the source.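 The calls were made as follows: active = compounds lowering cell ATP signal whose fitted half-maximal concentration is at most twice the top tested dose; inconclusive = flat curve with 30 to 70% signal loss, or poor fit; inactive = the rest.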
Assay: HEK293T cell cytotoxicity, dose response, cytotoxicity control, CellTiter-Glo luminescence, dry powder, set 6 (AID 651949)

## FC(F)(F)c1ccc(CSc2nnc(-c3ccccc3)o2)cc1
  outcome: inactive

## FC(F)(F)Oc1cccc(CSc2nnc(-c3ccccc3)o2)c1
  outcome: inactive

## FC(F)(F)c1ccccc1-c1nnc(SCc2ccccc2)o1
  outcome: inactive

## Clc1ccccc1CSc1nnc(-c2ccccc2)o1
  outcome: inactive

## Fc1ccc(-c2nnc(SCc3cn(-c4ccccc4)nn3)o2)cc1
  outcome: inactive

## Fc1ccc(CSc2nnc(-c3ccncc3)o2)cc1
  outcome: inactive

## Clc1cccc(-c2nnc(SCc3ccccc3)o2)c1
  outcome: inactive

## FC(F)(F)c1cccc(CSc2nnc(-c3ccccc3)o2)c1
  outcome: inactive

## Cc1cccc(CSc2nnc(-c3ccc(Cl)cc3)o2)n1
  outcome: inactive

## CS(=O)(=O)c1ccc(-c2nnc(SCc3ccccc3)o2)cc1
  outcome: inactive

## c1ccc(CSc2nnc(-c3cscn3)o2)cc1
  outcome: inactive

## c1ccc(CSc2nnc(-c3cccs3)o2)cc1
  outcome: inactive

## N#Cc1ccc(-c2nnc(SCc3ccccc3)o2)cc1
  outcome: inactive

## O=S(Cc1ccccc1)c1nnc(-c2ccccc2)o1 (stereo not drawn)
  outcome: inactive

## c1ccc(Cn2cc(CSc3nnc(C4CCCC4)o3)nn2)cc1
  outcome: inactive

## Fc1ccc(-c2nnc(SCc3ccccn3)o2)cc1
  outcome: inactive

## COc1ccc(CSc2nnc(-c3ccc(Cl)cc3)o2)nc1
  outcome: inactive

## Fc1cccc(-c2nnc(SCc3ccccn3)o2)c1
  outcome: inactive

## Clc1ccc(-c2nnc(SCc3ccccn3)o2)cc1
  outcome: inactive

## c1ccc(-c2nnc(SCc3cscn3)o2)cc1
  outcome: inactive

## c1ccc(CSc2nnc(-c3ccncc3)o2)cc1
  outcome: inactive

## Fc1cccc(-c2nnc(SCc3ccccc3)o2)c1
  outcome: inactive

## c1ccc(CSc2nnc(-c3cccnc3)o2)cc1
  outcome: inactive

## O=S(=O)(Cc1ccccc1)c1nnc(-c2ccccc2)o1
  outcome: inactive

## Cc1cccc(CSc2nnc(-c3ccccc3)o2)c1
  outcome: inactive

## FC(F)(F)Oc1ccccc1CSc1nnc(-c2ccccc2)o1
  outcome: inactive

## Cc1cccc(-c2nnc(SCc3ccccc3)o2)c1
  outcome: inactive

## c1ccc(CSc2nnc(C3CCCCC3)o2)cc1
  outcome: inactive

## Fc1ccccc1-c1nnc(SCc2ccccc2)o1
  outcome: inactive

## c1ccc(CNc2nnc(-c3ccccc3)o2)cc1
  outcome: inactive

## O=S(Cc1cn(-c2ccccc2)nn1)c1nnc(-c2ccc(Cl)cc2)o1 (stereo not drawn)
  outcome: inactive

## c1ccc(CSc2ncc(-c3ccccc3)o2)cc1
  outcome: inactive

## CCSc1nnc(-c2ccccc2)o1
  outcome: inactive

## FC1(F)CN(CCSc2nnc(-c3ccccc3)o2)C1
  outcome: inactive

## CN(C)CCSc1nnc(-c2ccccc2)o1
  outcome: inactive

## c1ccc(CCc2nnc(-c3ccccc3)o2)cc1
  outcome: inactive

## c1ccc(CSc2nnc(-c3ccco3)o2)cc1
  outcome: inactive

## c1ccc(CSc2nnc(-c3cc4ccccc4o3)o2)cc1
  outcome: inactive

## c1ccc(Cn2cc(CSc3nnc(C4CCC4)o3)nn2)cc1
  outcome: inactive

## FC(F)(F)c1ccccc1CSc1nnc(-c2ccccc2)o1
  outcome: inactive

## COc1ccccc1-c1nnc(SCc2ccccn2)o1
  outcome: inactive

## Fc1ccc(CSc2nnc(-c3cccnc3)o2)cc1
  outcome: inactive

## c1ccc(-n2cc(CSc3nnc(C4CCCC4)o3)nn2)cc1
  outcome: inactive

## FC(F)(F)c1cccc(-c2nnc(SCc3ccccc3)o2)c1
  outcome: inactive

## COc1ccc(-c2nnc(SCc3ccccn3)o2)cc1
  outcome: inactive

## COc1ccccc1-c1nnc(SCc2ccccc2)o1
  outcome: inactive

## Cc1nnc(SCc2ccccc2)o1
  outcome: inactive

## CC1(O)CN(CCSc2nnc(-c3ccccc3)o2)C1
  outcome: inactive

## CS(=O)(=O)c1cccc(CSc2nnc(-c3ccccc3)o2)c1
  outcome: inactive

## c1ccc(-c2nnc(SCc3ccncc3)o2)cc1
  outcome: inactive

## Clc1cccc(CSc2nnc(-c3ccccc3)o2)c1
  outcome: inactive

## COc1ccc(-c2nnc(SCc3ccccc3)o2)cc1
  outcome: inactive

## c1ccc(CSc2nnc(-c3cccnc3)o2)nc1
  outcome: inactive

## CS(=O)(=O)c1ccccc1CSc1nnc(-c2ccccc2)o1
  outcome: inactive

## c1ccc(COc2nnc(-c3ccccc3)o2)cc1
  outcome: inactive

## FC(F)(F)Oc1cccc(-c2nnc(SCc3ccccc3)o2)c1
  outcome: inactive

## c1ccc(CSc2nnc(-c3cnco3)o2)cc1
  outcome: inactive

## Fc1ccc(CSc2nnc(-c3ccc(Cl)cc3)o2)cc1
  outcome: inactive

## c1ccc(-c2nnc(SCc3ncco3)o2)cc1
  outcome: inactive

## c1ccc(CSc2nnc(Cc3ccccc3)o2)cc1
  outcome: inactive

## CC(C)c1nnc(SCc2ccccc2)o1
  outcome: inactive

## O=S(Cc1cn(Cc2ccccc2)nn1)c1nnc(-c2ccc(Cl)cc2)o1 (stereo not drawn)
  outcome: inactive

## c1ccc(CSc2nnc(-c3ccc(-c4ccccc4)cc3)o2)cc1
  outcome: inactive

## Cc1ccccc1CSc1nnc(-c2ccccc2)o1
  outcome: inactive

## FC(F)(F)Oc1ccc(-c2nnc(SCc3ccccc3)o2)cc1
  outcome: inactive

## Brc1ccc(CSc2nnc(-c3ccccc3)o2)cc1
  outcome: inactive

## c1ccc(-c2ccc(CSc3nnc(-c4ccccc4)o3)cc2)cc1
  outcome: inactive

## CS(=O)(=O)c1ccccc1-c1nnc(SCc2ccccc2)o1
  outcome: inactive

## FC(F)(F)Oc1ccccc1-c1nnc(SCc2ccccc2)o1
  outcome: inactive

## Clc1ccc(-c2nnc(SCc3cn(-c4ccccc4)nn3)o2)cc1
  outcome: inactive

## c1ccc(-c2nnc(SC(c3ccccc3)c3ccccc3)o2)cc1
  outcome: inactive

## N#Cc1ccc(CSc2nnc(-c3ccccc3)o2)cc1
  outcome: inactive

## c1ccc(-c2nnc(SCc3ccccn3)o2)cc1
  outcome: inactive

## Fc1cccc(CSc2nnc(-c3ccccc3)o2)c1
  outcome: inactive

## c1ccc(CCc2nnc(SCc3ccccc3)o2)cc1
  outcome: inactive

## Cc1ccc(-c2nnc(SCc3ccccc3)o2)cc1
  outcome: inactive

## FC(F)(F)c1ccc(-c2nnc(SCc3ccccc3)o2)cc1
  outcome: inactive

## Brc1cccc(-c2nnc(SCc3ccccn3)o2)c1
  outcome: inactive

Reference: PubChem BioAssay AID651949 (Broad Institute, 2012)
